According to the supplement of paper PMC11732987, “Enantioselective OTUD7B fragment discovery through chemoproteomics screening and high-throughput optimisation” (Communications Chemistry, 2025):

How the values were obtained:
Assay in all cases: log2 ratio of Biotin-Ahx-Ub-VS probe labelling (fragment/DMSO); higher = less target engagement (more negative = stronger competition), active = hit call of the paper (q ≤ 0.05, log2 ratio ≤ -1)
Settings in all cases: compound concentration: 200 uM; treatment time: 3 h
USP34 = USP34 (UniProt Q70CQ2)
Sequence of USP34 (Q70CQ2 whole entry, the tested form may be a part): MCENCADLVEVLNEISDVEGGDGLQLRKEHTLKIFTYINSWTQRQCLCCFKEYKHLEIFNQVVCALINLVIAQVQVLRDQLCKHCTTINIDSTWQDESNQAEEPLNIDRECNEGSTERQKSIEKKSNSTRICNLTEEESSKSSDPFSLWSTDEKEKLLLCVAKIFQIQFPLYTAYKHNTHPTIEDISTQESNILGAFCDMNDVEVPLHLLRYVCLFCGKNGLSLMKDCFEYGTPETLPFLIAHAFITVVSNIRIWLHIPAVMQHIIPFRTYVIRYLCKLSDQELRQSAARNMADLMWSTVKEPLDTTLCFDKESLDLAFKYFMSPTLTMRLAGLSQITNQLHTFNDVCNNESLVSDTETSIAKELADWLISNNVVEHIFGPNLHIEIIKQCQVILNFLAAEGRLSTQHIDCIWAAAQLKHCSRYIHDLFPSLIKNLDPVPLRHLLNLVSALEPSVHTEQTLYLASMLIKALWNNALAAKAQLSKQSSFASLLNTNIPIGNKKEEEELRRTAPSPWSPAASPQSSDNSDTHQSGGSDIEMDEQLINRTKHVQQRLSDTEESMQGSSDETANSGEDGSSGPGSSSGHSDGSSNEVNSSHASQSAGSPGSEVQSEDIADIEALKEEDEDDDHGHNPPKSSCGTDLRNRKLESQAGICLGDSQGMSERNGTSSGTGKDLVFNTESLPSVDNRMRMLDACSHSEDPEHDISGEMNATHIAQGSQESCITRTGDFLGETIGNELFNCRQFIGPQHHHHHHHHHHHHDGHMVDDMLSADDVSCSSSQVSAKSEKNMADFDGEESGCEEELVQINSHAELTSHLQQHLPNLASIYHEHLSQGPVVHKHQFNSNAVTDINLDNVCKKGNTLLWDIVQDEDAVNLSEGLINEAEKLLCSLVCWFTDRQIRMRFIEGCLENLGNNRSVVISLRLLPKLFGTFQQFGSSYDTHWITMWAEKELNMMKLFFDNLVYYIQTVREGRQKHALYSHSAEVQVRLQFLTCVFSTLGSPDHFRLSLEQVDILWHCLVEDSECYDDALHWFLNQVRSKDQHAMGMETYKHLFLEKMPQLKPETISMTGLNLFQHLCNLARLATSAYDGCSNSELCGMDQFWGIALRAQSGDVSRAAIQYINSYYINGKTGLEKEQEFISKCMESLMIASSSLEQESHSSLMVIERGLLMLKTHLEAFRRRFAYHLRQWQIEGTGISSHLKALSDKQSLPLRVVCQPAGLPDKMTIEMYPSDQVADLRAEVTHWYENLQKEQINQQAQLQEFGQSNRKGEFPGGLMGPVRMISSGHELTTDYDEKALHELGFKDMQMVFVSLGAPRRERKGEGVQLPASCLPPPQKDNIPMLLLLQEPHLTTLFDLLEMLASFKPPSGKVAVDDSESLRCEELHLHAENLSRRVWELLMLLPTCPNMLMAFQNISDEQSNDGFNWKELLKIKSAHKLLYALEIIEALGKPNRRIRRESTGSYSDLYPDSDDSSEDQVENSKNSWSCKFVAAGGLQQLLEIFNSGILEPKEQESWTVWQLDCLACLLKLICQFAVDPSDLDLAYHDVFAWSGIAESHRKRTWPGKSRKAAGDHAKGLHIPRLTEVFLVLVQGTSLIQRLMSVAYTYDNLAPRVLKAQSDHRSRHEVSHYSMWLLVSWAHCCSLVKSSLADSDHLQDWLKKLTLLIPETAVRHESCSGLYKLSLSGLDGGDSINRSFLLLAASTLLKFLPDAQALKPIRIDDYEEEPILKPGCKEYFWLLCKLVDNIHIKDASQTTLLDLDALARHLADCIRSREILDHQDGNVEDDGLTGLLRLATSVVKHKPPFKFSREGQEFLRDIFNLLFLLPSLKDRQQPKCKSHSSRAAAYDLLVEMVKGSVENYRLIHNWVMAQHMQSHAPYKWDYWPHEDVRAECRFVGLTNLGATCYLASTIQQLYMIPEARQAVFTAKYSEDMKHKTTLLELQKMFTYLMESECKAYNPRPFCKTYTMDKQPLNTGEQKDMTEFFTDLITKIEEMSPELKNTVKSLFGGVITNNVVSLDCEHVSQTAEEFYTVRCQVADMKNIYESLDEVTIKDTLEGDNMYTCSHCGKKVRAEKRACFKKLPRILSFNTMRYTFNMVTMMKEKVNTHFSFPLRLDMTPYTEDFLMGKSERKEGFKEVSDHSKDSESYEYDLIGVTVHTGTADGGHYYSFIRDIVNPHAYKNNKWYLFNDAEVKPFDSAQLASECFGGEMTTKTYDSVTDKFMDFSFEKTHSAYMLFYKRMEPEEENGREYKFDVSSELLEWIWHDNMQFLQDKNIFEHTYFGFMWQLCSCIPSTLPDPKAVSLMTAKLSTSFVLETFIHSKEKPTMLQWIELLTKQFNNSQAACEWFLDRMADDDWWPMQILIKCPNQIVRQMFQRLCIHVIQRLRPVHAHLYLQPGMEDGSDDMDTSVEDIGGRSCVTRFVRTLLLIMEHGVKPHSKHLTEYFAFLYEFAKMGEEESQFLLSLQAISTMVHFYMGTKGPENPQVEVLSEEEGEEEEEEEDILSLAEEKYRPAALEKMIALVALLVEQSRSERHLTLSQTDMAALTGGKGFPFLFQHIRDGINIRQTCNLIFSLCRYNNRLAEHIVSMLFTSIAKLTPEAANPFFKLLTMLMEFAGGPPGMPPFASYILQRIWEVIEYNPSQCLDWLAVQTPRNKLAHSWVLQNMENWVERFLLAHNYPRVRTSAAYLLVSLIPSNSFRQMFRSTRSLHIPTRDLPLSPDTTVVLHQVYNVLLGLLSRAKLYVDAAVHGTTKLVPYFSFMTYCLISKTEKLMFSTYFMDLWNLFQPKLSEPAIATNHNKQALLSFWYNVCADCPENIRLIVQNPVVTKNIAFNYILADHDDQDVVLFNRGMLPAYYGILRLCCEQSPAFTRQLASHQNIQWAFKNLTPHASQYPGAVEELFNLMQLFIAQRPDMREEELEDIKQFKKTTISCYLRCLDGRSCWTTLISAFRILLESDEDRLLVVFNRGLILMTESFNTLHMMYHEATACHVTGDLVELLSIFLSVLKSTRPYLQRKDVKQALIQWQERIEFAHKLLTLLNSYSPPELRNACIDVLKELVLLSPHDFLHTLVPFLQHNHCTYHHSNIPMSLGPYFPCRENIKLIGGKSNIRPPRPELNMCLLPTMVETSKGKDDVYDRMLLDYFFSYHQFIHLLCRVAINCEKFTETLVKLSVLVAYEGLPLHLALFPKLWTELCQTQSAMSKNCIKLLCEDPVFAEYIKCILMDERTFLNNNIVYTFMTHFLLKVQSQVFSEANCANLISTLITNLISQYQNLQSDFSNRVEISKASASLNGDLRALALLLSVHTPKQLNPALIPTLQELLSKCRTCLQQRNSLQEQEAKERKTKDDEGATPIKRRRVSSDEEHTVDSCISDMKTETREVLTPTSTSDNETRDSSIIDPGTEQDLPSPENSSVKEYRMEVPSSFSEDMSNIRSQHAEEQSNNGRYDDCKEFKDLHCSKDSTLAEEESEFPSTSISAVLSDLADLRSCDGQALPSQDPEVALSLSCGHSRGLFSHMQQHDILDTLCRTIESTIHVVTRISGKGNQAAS
Method in brief: (§1)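 Each value is an average log2 ratio of fragment to vehicle, tested by unpaired t-test. The underlying Spectronaut label-free quantities were global-median-normalised, and only proteins with ≥2 unique peptides were included. Triplicate HEK293T lysate samples (495 µg) were exposed to fragment at 200 µM or vehicle for 3 h, then to Biotin-Ahx-Ub-VS at 0.5 µM final for 1 h, before NeutrAvidin enrichment of labelled DUBs, LysC and trypsin digestion, and diaPASEF LC-MS/MS.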

USP36 = target: T1, USP36 (UniProt Q9P275)
T1 sequence (whole entry): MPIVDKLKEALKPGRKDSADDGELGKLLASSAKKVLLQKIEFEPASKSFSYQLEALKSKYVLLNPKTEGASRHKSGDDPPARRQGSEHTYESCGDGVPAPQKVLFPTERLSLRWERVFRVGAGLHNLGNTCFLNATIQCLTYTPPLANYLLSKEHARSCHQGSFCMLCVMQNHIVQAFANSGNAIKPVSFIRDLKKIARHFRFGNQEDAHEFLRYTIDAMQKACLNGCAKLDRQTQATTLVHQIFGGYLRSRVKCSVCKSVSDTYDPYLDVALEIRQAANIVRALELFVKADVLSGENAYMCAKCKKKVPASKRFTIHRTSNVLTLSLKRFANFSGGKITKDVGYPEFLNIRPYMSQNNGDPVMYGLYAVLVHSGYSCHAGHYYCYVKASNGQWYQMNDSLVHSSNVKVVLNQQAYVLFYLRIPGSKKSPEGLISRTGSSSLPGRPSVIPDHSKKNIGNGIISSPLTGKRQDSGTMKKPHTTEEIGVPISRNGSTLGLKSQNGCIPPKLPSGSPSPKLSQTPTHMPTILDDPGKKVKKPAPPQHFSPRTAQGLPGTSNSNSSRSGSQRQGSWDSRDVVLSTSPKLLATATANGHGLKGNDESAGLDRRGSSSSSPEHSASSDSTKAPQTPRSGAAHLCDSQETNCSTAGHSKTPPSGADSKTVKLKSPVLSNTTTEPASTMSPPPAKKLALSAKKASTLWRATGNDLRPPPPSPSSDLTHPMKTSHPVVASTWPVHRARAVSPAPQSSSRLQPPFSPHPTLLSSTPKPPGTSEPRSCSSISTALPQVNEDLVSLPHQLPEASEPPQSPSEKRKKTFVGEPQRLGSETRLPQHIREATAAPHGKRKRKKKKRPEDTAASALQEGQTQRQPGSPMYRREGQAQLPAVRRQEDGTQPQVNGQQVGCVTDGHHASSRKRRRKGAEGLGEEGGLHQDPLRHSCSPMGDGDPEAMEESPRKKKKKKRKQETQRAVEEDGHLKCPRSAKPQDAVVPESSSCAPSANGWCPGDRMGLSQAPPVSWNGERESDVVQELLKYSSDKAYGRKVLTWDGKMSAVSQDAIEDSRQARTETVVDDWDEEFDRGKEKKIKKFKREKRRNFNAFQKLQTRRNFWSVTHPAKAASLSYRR
Method in brief: as §1

USP38 = target: T2, USP38 (UniProt Q8NB14)
T2 sequence (whole entry): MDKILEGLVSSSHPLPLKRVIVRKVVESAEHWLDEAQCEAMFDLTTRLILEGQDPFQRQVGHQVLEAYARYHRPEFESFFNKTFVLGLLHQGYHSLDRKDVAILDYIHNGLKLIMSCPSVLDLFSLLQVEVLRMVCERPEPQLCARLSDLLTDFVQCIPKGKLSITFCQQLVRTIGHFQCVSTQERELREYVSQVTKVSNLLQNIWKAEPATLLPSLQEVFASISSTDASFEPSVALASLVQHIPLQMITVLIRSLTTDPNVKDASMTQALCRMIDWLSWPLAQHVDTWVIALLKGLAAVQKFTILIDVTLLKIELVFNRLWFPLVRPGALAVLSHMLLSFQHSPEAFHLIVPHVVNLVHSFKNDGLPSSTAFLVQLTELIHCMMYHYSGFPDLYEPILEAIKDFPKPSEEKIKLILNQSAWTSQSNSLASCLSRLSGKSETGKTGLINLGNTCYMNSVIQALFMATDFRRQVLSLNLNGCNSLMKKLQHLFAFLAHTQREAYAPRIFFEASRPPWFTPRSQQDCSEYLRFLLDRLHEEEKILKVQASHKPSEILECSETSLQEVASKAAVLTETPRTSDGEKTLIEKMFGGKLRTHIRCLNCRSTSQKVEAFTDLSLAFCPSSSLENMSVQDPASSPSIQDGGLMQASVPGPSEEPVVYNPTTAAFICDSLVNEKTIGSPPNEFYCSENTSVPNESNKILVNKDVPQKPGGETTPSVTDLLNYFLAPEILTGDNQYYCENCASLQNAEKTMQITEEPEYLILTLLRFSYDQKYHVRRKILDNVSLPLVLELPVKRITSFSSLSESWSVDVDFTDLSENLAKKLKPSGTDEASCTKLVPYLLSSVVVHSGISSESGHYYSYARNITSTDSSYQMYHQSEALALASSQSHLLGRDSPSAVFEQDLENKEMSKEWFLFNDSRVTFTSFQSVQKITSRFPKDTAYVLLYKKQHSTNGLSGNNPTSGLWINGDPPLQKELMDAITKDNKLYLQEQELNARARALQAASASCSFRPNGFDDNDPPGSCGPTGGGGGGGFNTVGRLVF
Method in brief: as §1

USP39 = target: T3, USP39 (UniProt Q53GS9)
T3 sequence (whole entry): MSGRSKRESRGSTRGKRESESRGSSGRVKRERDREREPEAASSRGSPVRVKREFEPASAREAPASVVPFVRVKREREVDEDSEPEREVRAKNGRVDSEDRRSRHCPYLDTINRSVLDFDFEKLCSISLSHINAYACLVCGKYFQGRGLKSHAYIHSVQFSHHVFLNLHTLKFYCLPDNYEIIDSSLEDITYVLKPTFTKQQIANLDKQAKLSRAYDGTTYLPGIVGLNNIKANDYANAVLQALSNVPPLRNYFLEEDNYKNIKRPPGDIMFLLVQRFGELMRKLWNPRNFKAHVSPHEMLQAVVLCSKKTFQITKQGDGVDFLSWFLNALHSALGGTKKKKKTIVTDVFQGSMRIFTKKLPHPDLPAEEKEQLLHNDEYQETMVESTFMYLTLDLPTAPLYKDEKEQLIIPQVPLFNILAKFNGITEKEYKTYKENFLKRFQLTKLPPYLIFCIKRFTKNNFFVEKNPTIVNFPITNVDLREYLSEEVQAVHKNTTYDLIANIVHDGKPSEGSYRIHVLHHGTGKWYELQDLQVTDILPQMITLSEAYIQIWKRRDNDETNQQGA
Method in brief: as §1

USP4 = target: T4, USP4 (UniProt Q13107)
T4 sequence (whole entry): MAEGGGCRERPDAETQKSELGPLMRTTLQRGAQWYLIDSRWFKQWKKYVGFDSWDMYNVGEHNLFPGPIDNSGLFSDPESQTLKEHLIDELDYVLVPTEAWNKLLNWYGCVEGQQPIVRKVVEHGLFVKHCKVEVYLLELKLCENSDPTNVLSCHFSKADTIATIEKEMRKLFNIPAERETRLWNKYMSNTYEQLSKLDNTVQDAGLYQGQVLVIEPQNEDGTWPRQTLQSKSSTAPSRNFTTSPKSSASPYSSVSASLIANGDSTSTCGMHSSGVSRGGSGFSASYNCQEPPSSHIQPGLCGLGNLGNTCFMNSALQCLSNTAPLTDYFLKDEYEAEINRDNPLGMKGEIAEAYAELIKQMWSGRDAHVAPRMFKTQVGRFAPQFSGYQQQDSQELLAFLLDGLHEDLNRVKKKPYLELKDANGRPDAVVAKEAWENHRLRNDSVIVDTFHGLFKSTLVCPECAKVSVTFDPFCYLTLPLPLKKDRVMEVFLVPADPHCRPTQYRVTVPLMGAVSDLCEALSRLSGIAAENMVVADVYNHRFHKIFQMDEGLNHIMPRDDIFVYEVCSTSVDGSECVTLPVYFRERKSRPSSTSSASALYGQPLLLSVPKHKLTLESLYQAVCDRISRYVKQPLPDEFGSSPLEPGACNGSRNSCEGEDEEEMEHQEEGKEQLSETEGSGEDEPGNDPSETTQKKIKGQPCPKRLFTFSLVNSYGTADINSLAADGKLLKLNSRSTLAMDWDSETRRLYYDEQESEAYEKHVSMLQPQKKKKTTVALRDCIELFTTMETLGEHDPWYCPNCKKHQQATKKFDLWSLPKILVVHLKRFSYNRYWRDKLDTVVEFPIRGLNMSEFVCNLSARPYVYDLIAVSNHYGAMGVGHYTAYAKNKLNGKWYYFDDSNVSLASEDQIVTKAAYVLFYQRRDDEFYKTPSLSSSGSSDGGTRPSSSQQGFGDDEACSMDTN
Method in brief: as §1

Measured: log2 ratio of Biotin-Ahx-Ub-VS probe labelling

Cc1cc(NC(=O)CCl)n(-c2ccccc2)n1
inactive: USP34 -0.374 | USP36 -0.0233 | USP38 -0.067 | USP39 -0.12 | USP4 0.0467
